ChEMBL document CHEMBL3988442, “University of Dundee, Small-Polar-MMV Screening Library” (2021)

These compounds were tested against Shiga toxin 2 (Escherichia coli O157:H7) (UniProt P09385+P09386) (assay: E. coli 0.157:H7 Shiga Toxin SOP - stx2 screening assay). Settings: 30 µM.
Type: functional
Set-up: scale not given: direction of the effect not stated beside the values

Compound | Percent Effect [%]
Cc1ccc(C(C)NC(=O)Cc2c(C)nc3c(c2C)c(=O)[nH]n3C)o1 (stereo not given) | -15.3
Cc1cc(NC(=O)NCC(C)N2CCc3ccccc32)no1 (stereo not given) | -1.83
CC(=O)NCC(=O)N1Cc2nccn2CC(CN2CCCC2)C1 (stereo not given) | 2.69
CCc1nc(CN2CCCC(NCc3ncc(C(C)(C)C)o3)C2)no1 (stereo not given) | 2.13
COc1ccccc1CN(C)C(=O)c1cc(CN2CCC(O)CC2)on1 | -16.2
COc1ccc(C2CC(=O)Oc3cc(C)[nH]c(=O)c32)cc1 (stereo not given) | -8.78
Cn1cc(C(=O)N2CCC(Cc3nccs3)CC2)cn1 | 59.9
NC(=O)NCC(=O)N1C[C@H]2CC[C@@H]1CN(C1Cc3ccccc3C1)C2 | -7
Cc1ccoc1C(=O)N1CCO[C@H]2[C@H](OCC3CCOCC3)CC[C@@H]21 | -15.8
COc1ccc(C2C3=C(COC3=O)Nc3[nH]nc(C)c32)cc1OC (stereo not given) | -21.4
COC(=O)c1ccc(N2CCN(CCC#N)C(C)C2)cc1 (stereo not given) | 37.7
Cc1nn2cccnc2c1C(=O)N1CCCC(n2ccnc2)C1 (stereo not given) | -29.8
Cc1cnn(CC2CCCN2C(=O)c2cccc(-n3cnnn3)c2)c1 (stereo not given) | 9.64
N#Cc1ccc(N2CCN(C(=O)c3cc(C4CC4)[nH]n3)CC2)c(F)c1 | -10.4
Cn1ccc(C(=O)N2CCN(CCc3ccccc3)CC2)cc1=O | -19.1
CCS(=O)(=O)N1CC[C@]2(C[C@@H](OCC3CC3)CO2)C1 | 11
c1cnc(-c2nc(CN3CCC(c4ccn[nH]4)CC3)cs2)nc1 | -11.4
CC(C)c1nc(CN(C)C2CCN(CC(F)(F)F)C2)no1 (stereo not given) | -4.21
Cc1occc1C(=O)N1CCCC2(CCN(CCN3CCCC3)C2=O)C1 (stereo not given) | -29.2
COc1cccc(CCNC(=O)CN2CCCC2c2noc(C)n2)c1 (stereo not given) | 22.4

Compound | Percent Effect [%]
CC(=O)NC(C)c1ccc(OCC2CC2)c(F)c1 (stereo not given) | 4.12
CCN1CC2(CC1=O)CN(Cc1cccs1)CCN(C(=O)C(C)C)C2 (stereo not given) | 0.818
CN(Cc1nnc(C2CC2)n1C)C1CCN(CCc2cccs2)C1 (stereo not given) | -43.7
Cc1ncsc1-c1nnc(C2CCN(CC3CCCCC3)CC2)o1 | -22.2
Cc1n[nH]cc1C(=O)N1CCCC(n2nnc3cc(F)ccc32)C1 (stereo not given) | -9.56
CCCN1CCN(C(=O)c2scnc2C)CC1 | 5.75
O=C(NC1CC1)[C@@H]1CCO[C@@H]2CCN(C3CCOCC3)C[C@H]21 | -34.3
N#Cc1ccc(NCCNc2ccc(C(F)(F)F)cn2)nc1 | 45.1
COc1ccccc1C1CNC(=O)c2nc(-c3cnn(C)c3)[nH]c2C1 (stereo not given) | -58
CCn1c(N)nc2cc(C(=O)NCCc3sccc3C)cnc21 | -89
CCN(CC(=O)NC)S(=O)(=O)N1CCCCCC1 | 6.63
Cc1cc(NC(=O)NCCc2cccs2)n(C)n1 | -38.4
CCc1noc(CN2CCCC2c2noc(C3CC3)n2)n1 (stereo not given) | 12.9
O=c1cc(CN2CCCC2)nc2n1CCCN(Cc1ccsc1)C2 | -22.4
Cc1cc(C)n(CC2CCCN2CCS(=O)(=O)c2ccccc2)n1 (stereo not given) | -9.51
CCOc1cc(C)nc(N2CCN(C(=O)c3ccc[nH]3)CC2)n1 | 29.4
O=C1NC2(CCN(C(=O)Cc3ccsc3)CC2)CC1c1ccncc1 (stereo not given) | -5.98
COCC(NC(=O)c1cc[nH]n1)c1cccc(C(F)(F)F)c1 (stereo not given) | -7.89
CCN(CC(=O)NC(C)C)S(=O)(=O)N1CCC(C)C1 (stereo not given) | -3.8
CN1CCCC1c1cccc(Cc2ccccc2F)n1 (stereo not given) | 1.7
